Test results from PubChem BioAssay AID1053133 (Broad Institute, 2014).
Several values for one entry are separate records, joined by “and”; a condition that tells them apart may be missing. Identical values can stand only once. In all, about 89,000 compounds went through this assay and about 10 (0.01%) were called active. Inconclusive results (about 10%) are left out. No stated cut-off is given here; in the data, active means activity change below about -37% (passing the limit was not always enough); inconclusive means no clear call, values can overlap the other calls; tested in A549 cells. A selection follows.

assay: Vaccinia orthopox stage-specific inhibition, primary screen, cell-based, single point (AID 1053133); conditions: Vaccinia-infected cells, mCherry/Venus stage reporter fluorescence, stronger effect = lower value, concentration not given here; activity change (Venus): measured here: Venus reporter, other viral stage

Compound | activity change (Venus) | activity change (mCherry)
O=C(C[C@@H]1CC[C@H]2[C@@H](COC[C@H](O)CN2Cc2ccc(F)cc2)O1)N1CCc2ccccc2C1 | -6.62% | -6.87% (inactive)
CN(C)CC(=O)N1[C@H](CO)[C@@H](c2ccc(-c3cccc(C(=O)N(C)C)c3)cc2)[C@@H]1C#N | -1.53% | 8.67% (inactive)
O=C(c1ccncc1)N1C[C@H]2[C@@H](c3ccccc31)[C@H](CO)N2C(=O)Nc1ccc(F)cc1 | 5.09% | 11% (inactive)
COCC(=O)Nc1ccc2c(c1)C(=O)N(C)[C@@H]1CC[C@H](CC(=O)NCC3CC3)O[C@H]1CO2 | 3.16% | 15.4% (inactive)
O=C(c1ccncc1)N1C[C@H]2[C@@H](c3ccccc31)[C@H](CO)N2C(=O)c1ccccn1 | 2.97% | 10.6% (inactive)
COc1ccc2c3c([nH]c2c1)[C@@H](CO)N(Cc1ccccc1F)CC31CN(C(=O)C2CC2)C1 | 19.6% | 12.9% (inactive)
CCCN(C)C[C@@H]1Oc2ncc(-c3cccc(C(=O)N(C)C)c3)cc2C(=O)N([C@H](C)CO)C[C@@H]1C | 1.46% | 23.1% (inactive)
C[C@@H]1CN([C@@H](C)CO)S(=O)(=O)c2ccc(-c3ccc(F)cc3)cc2O[C@@H]1CN(C)CC1CC1 | -14.3% | -33.2% (inactive)
Cn1cnc(S(=O)(=O)N2C[C@@H]3N[C@H](C2)C3c2ccc(/C=C/c3ccccc3)cc2)c1 (stereo not given in full) | 2.7% and -14.5% | 7.98% (inactive) and -24.7% (inactive)
C[C@H](CO)N1C[C@H](C)[C@@H](CN(C)C(=O)Cc2ccncc2)Oc2ncc(C3=CCCCC3)cc2C1=O | -16% | -18.8% (inactive)
CCC(=O)N1CC2(C1)[C@H](c1ccccc1)[C@@H](CO)N2C(=O)c1ccccc1 | -1.49% | -4.89% (inactive)
COc1ccc(-c2ccc3n(c2=O)C[C@@H]2[C@@H](CO)[C@H](C(=O)Nc4ccccc4)[C@H]3N2C)cc1 | 4.65% | -0.0885% (inactive)
CO[C@H]1CN(C)C(=O)c2ccc(NC(=O)c3ccno3)cc2OC[C@@H](C)N(S(C)(=O)=O)C[C@H]1C | 16.7% | 24.5% (inactive)
Cc1ccc(F)cc1S(=O)(=O)N[C@@H]1CCN(Cc2ccc(-c3ccccc3)cc2)C1 | -24.3% | -23.2% (inactive)
C[C@@H](NC(=O)C[C@H]1C[C@@H]2c3cc(NC(=O)Nc4ccccc4F)ccc3O[C@@H]2[C@H](CO)O1)c1ccccc1 | 0.165% | 4.14% (inactive)
O=C(C[C@@H]1C[C@H]2c3cc(NC(=O)NC4CCCCC4)ccc3O[C@H]2[C@H](CO)O1)NCc1ccncc1 | 10.9% | -4.22% (inactive)
COc1ccccc1NC(=O)N(C)C[C@H]1Oc2cc(Br)ccc2S(=O)(=O)N([C@H](C)CO)C[C@@H]1C | -7.91% and 3.04% | -12.3% (inactive) and -2.64% (inactive)
O=C(C[C@@H]1CC[C@@H]2[C@H](COC[C@H](O)CN2C(=O)C2CC2)O1)NCc1ccncc1 | -2.42% | 0.733% (inactive)
COCC#Cc1ccc2c(c1)O[C@@H](CN(C)C(=O)Nc1ccccc1F)[C@H](C)CN([C@H](C)CO)S2(=O)=O | 11.6% | 9.91% (inactive)
CN1C(=O)c2cc(NC(=O)c3ccccc3)ccc2OC[C@H]2O[C@@H](CC(=O)O)CC[C@@H]21 | 4.29% | 9.5% (inactive)
O=C(c1ccccn1)N1CC2(C1)[C@H](c1ccccc1)[C@H](CO)N2C(=O)C1CCCC1 | -9.04% | -13.9% (inactive)
Cc1noc(C)c1NC(=O)N[C@@H]1CC[C@H](CC(=O)Nc2ccccc2)O[C@H]1CO | 10.3% | 4.56% (inactive)
COc1ccc2c3c([nH]c2c1)[C@@H](CO)N(C(=O)c1cccc(F)c1)CC31CN(C(C)=O)C1 | -6.3% | 16.8% (inactive)
CCC(=O)Nc1ccc2c(c1)OC[C@@H](C)N(Cc1ccccn1)C[C@H](C)[C@@H](OC)CN(C)C2=O | 5.46% | 6.05% (inactive)
C[C@@H]1CN([C@H](C)CO)S(=O)(=O)c2ccc(C#CCC3CCCC3)cc2O[C@H]1CN(C)Cc1ccc(C(=O)O)cc1 | -4.35% | 11.2% (inactive)
O=C(C[C@H]1CC[C@@H]2[C@H](COC[C@@H](O)CN2CC2CC2)O1)NCC1CC1 | 15.8% | 11.7% (inactive)
C[C@H](CO)N1C[C@H](C)[C@@H](CN(C)C(=O)Nc2ccc3c(c2)OCO3)OCCCC[C@H](C)Oc2ccc(NS(=O)(=O)c3cn(C)cn3)cc2C1=O | 3.74% | 11.2% (inactive)
CO[C@H]1CN(C)C(=O)c2ccc(NC(=O)c3cc(C)on3)cc2OC[C@@H](C)NC[C@@H]1C | 4.97% | 2.62% (inactive)
CCCc1cn(CC[C@H]2CC[C@@H](NS(=O)(=O)c3ccccc3Cl)[C@@H](CO)O2)nn1 | 1.1% | 5.97% (inactive)
CCNC(=O)[C@H]1[C@H](CO)[C@H]2Cn3c(ccc(/C=C/c4ccccc4)c3=O)[C@@H]1N2C(=O)C1CCC1 | 12.9% | 11.2% (inactive)
